# According to PubChem BioAssay (NCI):
# About 83,000 compounds went through this panel and 20% of them were active in at least one assay; those are over-represented in the sample as a whole.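 Each cell line was grown in a 96-well plate and treated with one concentration of compound for 48 hours. Values below 10 were considered active.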 Unmarked numbers belong to inactive results. The source made the active and inactive calls.
# What was measured:
# Assay in all cases: NCI-60 one-dose screen, 48 h (100 = growth as untreated, 0 = no growth, -100 = all killed)
# NCI-H322M lung = conditions: 10 µM unless noted
# HOP-62 NSCLC = conditions: 10 µM unless noted
# NCI-H460 lung = conditions: 10 µM unless noted
# HOP-92 NSCLC = conditions: 10 µM unless noted
# NCI-H522 lung = conditions: 10 µM
# A549/ATCC NSCLC = conditions: 10 µM unless noted
# 786-0 renal = conditions: 10 µM unless noted
# COLO 205 colon = conditions: 10 µM unless noted
# DU-145 prostate = conditions: 10 µM unless noted
# K-562 leukemia = conditions: 10 µM unless noted
# MDA-MB-231 breast = conditions: 10 µM unless noted
# RXF 393 renal = conditions: 10 µM unless noted
# SF-268 CNS = conditions: 10 µM unless noted
# SF-295 CNS = conditions: 10 µM unless noted
# SF-539 CNS = conditions: 10 µM unless noted
# UACC-257 melanoma = conditions: 10 µM unless noted
# M14 melanoma = conditions: 10 µM unless noted
# MALME-3M melanoma = conditions: 10 µM unless noted
# NCI-H226 lung = conditions: 10 µM
SMILES,growth (NCI-H322M lung) [%],growth (HOP-62 NSCLC),growth (NCI-H460 lung),growth (HOP-92 NSCLC),growth (NCI-H522 lung),growth (A549/ATCC NSCLC),growth (786-0 renal),growth (COLO 205 colon),growth (DU-145 prostate),growth (K-562 leukemia),growth (MDA-MB-231 breast),growth (RXF 393 renal),growth (SF-268 CNS),growth (SF-295 CNS),growth (SF-539 CNS),growth (UACC-257 melanoma),growth (M14 melanoma),growth (MALME-3M melanoma),growth (NCI-H226 lung)
O=C1C(Cl)=C(NCCCN2CCOCC2)C(=O)c2ccccc21,98.5,120%,99.2%,106%,89.9%,98.8%,113%,86.9%,126%,60.3%,97.3%,108%,106%,109%,125%,73.3%,101%,–,–
COc1cc(C2=NN(c3ccc(S(N)(=O)=O)cc3)C(c3ccc(Cl)cc3)C2)cc(OC)c1OC (stereo unspecified),66.9,60.6%,25.8%,23.3%,44.9%,26.2%,66.5%,48.5%,65.9%,18.7%,43.7%,34.8%,48.2%,25%,69.1%,57.5%,45.7%,85.7%,–
Cc1nc2cc(Nc3nc(Nc4ccc(F)cc4)nc(N4CCN(C)CC4)n3)ccc2n1Cc1ccccc1,–,58.2%,3.42% (active),2.5% (active),-55.1% (active),7.21% (active),-83.1% (active),-55.5% (active),16.7%,0.387% (active),-73.3% (active),-82.7% (active),14.6%,-62.5% (active),-95.9% (active),-83.7% (active),-73% (active),-83.4% (active),65%
Cc1ccc(-c2c3c(N)c4c(nc3nc3c2c(C)nn3-c2ccccc2)CCCC4)cc1,–,106%,101%,81.6%,91.6%,93.3%,91.6%,92.3%,105%,36.6%,97.1%,97%,108%,100%,103%,92.2%,110%,107%,91.8%
COc1ccc(C(=O)C2=CC(=O)C(=O)C2)cc1OC,–,94.1%,103%,95.9%,86.6%,–,101%,112%,111%,116%,124%,106%,103%,100%,95.5%,115%,107%,114%,103%
COc1ccc(/C=C(\C#N)c2ccc(OC)cc2)cc1,–,67.1%,50.9%,–,–,54.3%,90.1%,78.7%,72.3%,20.1%,72.8%,65.3%,78.4%,47%,79.7%,83.8%,61.9%,–,82.7%
CCCCCCCCCCCC(=O)[O][Sn]([CH2]CCC)([CH2]CCC)[CH2]CCC,–,-94.9% (active),-55.2% (active),-95.7% (active),-96% (active),-91.1% (active),-99.7% (active),-78.2% (active),-98.7% (active),-29.9% (active),-94.6% (active),-72.4% (active),-83.7% (active),-83.8% (active),-97.7% (active),-96.5% (active),-99.6% (active),-96.1% (active),-66% (active)
O=C(N/N=C/c1ccc(F)cc1)c1[nH]c2ccc(I)cc2c1-c1ccccc1,34,38%,1.78% (active),22.5%,4.71% (active),32.4%,28.3%,-40.1% (active),15.7%,75.4%,16.5%,39.6%,34.6%,22.1%,-18.1% (active),93.3%,28.4%,71.5%,–
CSc1ccc(OC(C)=O)cc1C,–,–,104%,97.2%,105%,101%,98.1%,104%,94%,114%,113%,98.5%,94.3%,97.7%,98.5%,97.6%,101%,95.5%,98.3%
